TGFb SMAD3 inh = qHTS for Inhibitors of TGF-b | HepG2 CAGA-GFP TGF-b/SMAD3 reporter, GFP fluorescence, 18 h; TGF-beta stimulated, 500 pg/mL final | hit rate 1.2% among 410,000 | Potency, µM (series often up to 46.1 µM), hits mostly inhibitors; also: nearly all actives have a fitted effect of over 65% in size
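Per well, imaged GFP fluorescence of HEPG2 CAGA-GFP cells gives the signal; cells get compound, then TGF-beta (500 pg/mL final), 18 h at 37 degrees C; %Activity versus -TGF-beta and +DMSO controls.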
HepG2 viability = qHTS for Inhibitors of TGF-b: Cytotox Counterscreen; HepG2 CAGA-GFP viability, ATP luminescence, 18 h; Potency, µM (top dose mostly 46.1 µM), usual class: cytotoxic; hit rate 0.76% among 410,000; AID 588856, 2011
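HepG2 CAGA-GFP cells (1000/well, DMEM with 1% FBS) received compound, then TGF-beta at 500 pg/mL final, and were incubated 18 hours at 37 degrees C. Viability was read by CellTiter-Glo luminescence. Media-only wells were set as complete cell-killing and DMSO as no toxicity.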
HT1080 IDH1KD tx = qHTS for induction of synthetic lethality in tumor cells producing 2HG: qHTS for the HT-1080-IDH1KD cell line. HT-1080 IDH1 knockdown viability, ATP luminescence, 48 h. Potency, µM (top dose mostly 46.1 µM), actives largely listed as cytotoxic. hit rate 2% among 360,000. AID 686971, 2013
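After a 2 h attachment period, IDH1KD HT-1080 cells took pin-transferred compound for 48 h at 37 °C; ATP-based luminescence after 10 min room-temperature reagent incubation reported viability.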
HT1080-NT tox = qHTS for induction of synthetic lethality in tumor cells producing 2HG: qHTS for the HT-1080-NT fibrosarcoma cell line; HT-1080-NT fibrosarcoma viability, CellTiter-Glo ATP luminescence, 48 h; hit rate 1.6% among 360,000; Potency, µM (highest dose often 46.1 µM), usual class: cytotoxic; AID 686970, 2013;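 also: NT is the 2HG producing partner of a matched IDH1 knockdown line; nearly all actives have a fitted effect of over 55% in size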
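Viability of the 2HG-overproducing fibrosarcoma line after 48 hours of compound exposure at 37 degrees C was determined by luminescence with CellTiter-Glo, and concentration-effect curves were then fitted and categorized.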
ATXN2 expr inh = Primary qHTS for Inhibitors of ATXN expression; HEK-293 ATXN2-luciferase reporter, luminescence, 24 h; Potency, µM (highest dose often 57 µM), actives largely listed as inhibitors; hit rate 0.72% among 360,000; also: nearly all actives have a fitted effect of over 55% in size
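qHTS (up to 57 uM final) was run with 24 h compound exposure of reporter cells at 37 °C. Each well was multiplexed: SteadyGlo luminescence measured ATXN2-luciferase expression after a fluorogenic Gly-Phe-AFC viability readout (25 uM final).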
S2 tox = Viability Counterscreen for Primary qHTS for Inhibitors of ATXN expression; S2 cells (HEK-293 line with an ATXN2-luciferase reporter) viability, CellTiter-Fluor protease fluorescence, 24 h; Potency, µM (highest dose often 56.7 µM), actives largely listed as cytotoxic; hit rate 0.49% among 400,000; also: nearly all actives have a fitted effect of over 40% in size
Numbers stand for hits; - = inactive; ? = inconclusive; . = no result shown; ! = not confirmed by another sample; [ ] = another dose, or the depositor's remark. Shown are actives, neighbours in structure and some others; about 3.8% of the full set was active somewhere. Calls follow the shape of the dose curve; as a rule, active = well fitted curve in the direction sought with a large enough effect; inconclusive = small, poorly fitted or top-dose-only effect, or another doubt; inactive = no such curve, though single readings can be large; an effect the other way counts as inactive or inconclusive.

SMILES	TGFb SMAD3 inh	HepG2 viability	HT1080 IDH1KD tx	HT1080-NT tox	ATXN2 expr inh	S2 tox
COc1ccc(C(=O)N/N=C/c2ccc(OC)c(COc3c(F)c(F)cc(F)c3F)c2)cc1	-	-	-	-	-	-
Cn1nc(C(=O)NCCN2Cc3ccccc3OC(c3ccsc3)C2)c2ccccc2c1=O (stereo unspecified)	.	.	.	.	.	-
Cc1ccccc1Nc1c(-c2ccc(Cl)s2)nc2cccc(C)n12	-	-	.	.	-	-
COc1ccc(S(=O)(=O)N(C)CC(=O)NC2CC2)cc1	-	18µM	-	-	-	-
O=c1[nH]c(C2CCN(S(=O)(=O)c3ccccc3C(F)(F)F)CC2)nc2c1nnn2Cc1cccc(F)c1	?	-	16.4µM	?	-	-
CCOc1cc(/C=N/NC(=O)Cn2nc([N+](=O)[O-])cc2C)cc(Br)c1OCc1ccccc1F	-	-	10µM	?	-	-
CSc1oc(-c2ccc(F)cc2)nc1S(=O)(=O)c1ccc(F)cc1	-	-	-	-	-	-
Cc1ccc(N(C)S(=O)(=O)c2ccc(-c3cnc(C4CC4)o3)cc2)cc1	6.31µM	-	?	?	-	?
CCOc1ccccc1CNC(=O)C1CCN(C(=O)N2CC(C)Oc3ccc(C)cc32)CC1 (stereo unspecified)	-	-	-	-	-	?
COC(=O)c1cccc(C(=O)N2CCc3c(cnc(C)c3CNC(=O)c3ccsc3)C2)c1	.	.	.	.	.	-
CC(=O)NC1=C(Nc2ccc(N(C)C)cc2)C(=O)c2ccccc2C1=O	-	-	13µM	?	-	?
CCOc1cc(CNCCSc2nnnn2C)ccc1OCc1ccc(Cl)cc1Cl	?	11µM	.	.	?	-
COc1cc2c(cc1OC)CN(C(=O)/C=C/c1cccs1)CC2	-	-	4.1µM	7.3µM	?	?
CCOC(=O)c1c(NC(=S)N2CCOCC2)sc2c1CCN(C(=O)OCC)C2	?	-	11.6µM	9.2µM	?	-
O=S(=O)(Nc1cccc(-c2nc3cccnc3s2)c1)c1ccc2c(c1)CCCC2	13µM	10µM	-	-	-	.
CN(C)c1ccc(C(=C2C=CC(=[N+](C)C)C=C2)c2c(O)c(S(=O)(=O)[O-])cc3cc(S(=O)(=O)O)ccc23)cc1	-	-	.	.	.	.
Cc1ccccc1/C=C/C12NC(=O)CN1c1ccccc1C2(C)C (stereo unspecified)	-	-	-	-	-	-
O=C(Cc1cccc2ccccc12)NCC(=O)N1CCN(Cc2cccc(C(F)(F)F)c2)CC1	11µM	-	-	-	.	-
CCCCn1c(CN2CCN(c3cccc(Cl)c3)CC2)nc2c1c(=O)[nH]c(=O)n2C	?	-	3.55µM	5.01µM	?	?
Cc1ccc(-c2nc(N3CCCC(C)C3)c3ccccc3n2)cc1 (stereo unspecified)	-	-	.	.	-	-
C/C(=N\Nc1ccccn1)c1ccc(C(C)C)cc1	13µM	-	-	-	-	-
Cc1ncc2c(c1CNS(=O)(=O)N(C)C)CCN(C(=O)c1ccc(-c3ccc(F)cc3)cc1)C2	.	.	.	.	.	-
C/C(=N/NC(=O)c1cccc(C)c1)c1c(O)cc(C)oc1=O	-	-	-	-	-	-
CCCCc1ccc2nc(NC(=O)OC)[nH]c2c1	.	.	.	.	-	?
CN(CC(=O)Nc1ccc(Cl)c(C(F)(F)F)c1)C(=O)c1ccc(N2CCOCC2)c([N+](=O)[O-])c1	?	-	?	23µM	?	?
NC(=S)n1[nH]c(-c2ccc([N+](=O)[O-])cc2)c(N=Nc2ccc(Cl)cc2)c1=O	2.5µM	2.5µM	4.1µM	2.6µM	?	-
CN(C)c1ccc(C(=C2C=CC(=[N+](C)C)C=C2)c2ccc(N(C)C)cc2)cc1	?	-	.	.	7.7µM	18µM
COc1ccc(/C=N\NC(=O)c2ccccc2Br)cc1COc1ccccc1	?	-	?	?	?	?

Screens from PubChem BioAssay.
